Measured potencies and affinities stand elsewhere. Records with an inconclusive call do not appear. Active and inactive are the calls of the source.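 How the source made its calls: active means signal loss with fitted half-maximal concentration at or below twice the top valid tested dose in every test run; inconclusive means runs disagree, flat 30 to 70% signal loss, or poor fit; inactive means all runs flat, opposite direction, or potency beyond limit.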
Experiment: HEK293T cytotoxicity, dose response, cytotoxicity control for miR-122 modulator project, cell-based, inhibitor set, cherry-pick, set 2 (AID 720697)
Details: HEK293T viability, CellTiter-Glo luminescence, 48 h; series mostly up to 26 µM

Structure (SMILES): COc1ccc2c(c1)c(CCN)c(C)n2Cc1ccccc1
- outcome: inactive

Structure (SMILES): COc1ccc(C2SCC(=O)Nc3c2c(=O)[nH]n3C2CCCCCC2)cc1 (configuration not stated)
- outcome: inactive
